# Compounds without any hit were thinned out: in the full panel of roughly 83,000, 20% have a hit.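 Method: cells in 96-well plates; compound added at one concentration; 48 h incubation; percent growth measured; values under 10 scored active.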 Values without a mark were called inactive. The source made the active and inactive calls.
# Experiments:
# Assay in all cases: NCI-60 one-dose screen, 48 h (100 = growth as untreated, 0 = no growth, -100 = all killed)
# Details in all cases: 10 µM unless noted
# DU-145 prostate = system: DU-145 prostate
# K-562 leukemia = system: K-562 leukemia
# MALME-3M melanoma = system: MALME-3M melanoma
# MDA-MB-231 breast = system: MDA-MB-231 breast
# RXF 393 renal = system: RXF 393 renal
# SF-268 CNS = system: SF-268 CNS
# SF-295 CNS = system: SF-295 CNS
# SF-539 CNS = system: SF-539 CNS
# M14 melanoma = system: M14 melanoma
Compound,growth (DU-145 prostate),growth (K-562 leukemia),growth (MALME-3M melanoma),growth (MDA-MB-231 breast),growth (RXF 393 renal),growth (SF-268 CNS),growth (SF-295 CNS),growth (SF-539 CNS),growth (M14 melanoma)
CC1Cc2c(N(C)C)ncnc2N(C)c2ccc(Cl)cc21 (stereo unspecified),52.4%,14.3%,51.4%,55%,42.6%,44.5%,3.45% (active),4.81% (active),22.2%
CN(C)CCCNC(=O)C(c1ccccc1)c1ccccc1,115%,95.2%,104%,102%,116%,107%,102%,99.4%,101%
O=C(O)C(=Cc1c2ccccc2cc2ccccc12)C(=O)O,118%,100%,97.9%,103%,115%,108%,100%,97.3%,100%
O=C(/C=C/CN1CCOCC1)Nc1cc2c(Nc3cccc(Cl)c3F)ncnc2cc1OCCOC(F)F,49.5%,76%,64.4%,68.6%,68.4%,65.2%,81.2%,81.4%,94.3%
CC/C=C\C/C=C\C[C@H]1C/C=C2/C(=O)C=C[C@H]2C/C=C\CCC(=O)O1,12.7%,1.48% (active),12.4%,3.22% (active),-48% (active),12.7%,6.87% (active),13%,-3.62% (active)
C=C1C(=O)O[C@H]2[C@H]1CC/C(COC(=O)NCc1cc(OC)cc(OC)c1)=C\CC[C@@]1(C)O[C@@H]21,-6.21% (active),3.43% (active),-44.1% (active),-5.09% (active),-41.9% (active),21.4%,81.4%,5.25% (active),-31% (active)
Nc1cc2c(cc1N)-c1cc(N)c(N)cc1C2,118%,107%,102%,83.8%,107%,91.4%,113%,103%,101%
CCN(CC)CCSc1c2ccc(Cl)cc2nc2ccc(OC)cc12,-38% (active),9.42% (active),101%,51.9%,116%,96.7%,105%,99.6%,79%
CCCCC[C@@H]1Cc2cc(O)c(C(=O)O)c3c2[C@H](C[C@@]2(CCCO2)O3)O1,111%,58.1%,121%,101%,73.4%,116%,101%,103%,103%
CC(Br)C(OC(=O)c1ccccc1Cl)c1cc2c(cc1Br)OCO2 (stereo unspecified),92.7%,94.6%,92.9%,94.3%,77.8%,86.1%,101%,100%,86.6%
Cc1nc2scc(-c3ccccc3)n2c(=O)c1CCO,108%,98.4%,102%,97.3%,106%,97.5%,102%,100%,101%
COc1ccc(Cl)cc1NC(N)=S,108%,104%,104%,104%,112%,99.5%,106%,99.8%,105%
CC1CCc2c(sc(NC(=O)CSc3nnc4ccccn34)c2C(N)=O)C1 (stereo unspecified),144%,117%,181%,102%,1.36% (active),109%,93.6%,137%,117%
CN(C)C/C=C/C(=O)Nc1cc2c(Nc3ccc(F)c(Cl)c3F)ncnc2cc1OCCOC(F)F,10.4%,5.47% (active),35.3%,-1.17% (active),-29.4% (active),14.4%,33.7%,9.19% (active),41.5%
CCCCCCOc1ccc(C2(Cl)c3ccccc3N(C)c3ccccc32)cc1,55.7%,48.8%,-21.5% (active),32.7%,57%,49.5%,28.9%,89.3%,12.9%
CC(Br)C(O)c1cc2c(cc1Br)OCO2 (stereo unspecified),109%,101%,109%,111%,104%,104%,110%,105%,96%
O=C1CCCCN1CCCCC#Cc1ccccc1C#Cc1ccccn1,109%,93.6%,100%,102%,56.6%,107%,109%,103%,112%
Cc1ccc2c(c1)C(C)Cc1c(ncnc1-n1cnc3ccccc31)N2C (stereo unspecified),8.43% (active),6.64% (active),65.6%,25.1%,21.5%,34.1%,-11.4% (active),-33.1% (active),18.1%
C=C1C(=O)O[C@H]2[C@H]1CC/C(COC(=O)NCCc1cccc(OC)c1)=C\CC[C@@]1(C)O[C@@H]21,16.5%,11.5%,85.3%,29.4%,-2.81% (active),55.4%,89.2%,38.9%,29.9%
COc1ncc(-c2ccc3ncnc(Nc4cccc(Cl)c4)c3c2)cc1NS(=O)(=O)CCN1CCOCC1,18.6%,45.8%,-19.8% (active),16.4%,-30.7% (active),23%,-24.1% (active),-18.9% (active),18.1%
CN(C)C1CCC(NC2=CC(=O)C=CC2=O)CC1 (stereo unspecified),107%,111%,115%,109%,118%,99.9%,128%,112%,107%
O=C(NCCc1c[nH]c2ccccc12)C1Cc2ccccc2CN1C(=O)c1ccco1 (stereo unspecified),114%,71.5%,96.2%,96.2%,154%,111%,113%,103%,107%
O=C(C[N+](=O)[O-])c1ccc(Cl)cc1,111%,103%,114%,110%,115%,108%,111%,104%,101%
C=C1C(=O)O[C@H]2[C@H]1CC/C(COC(=O)NCCc1ccc(Br)cc1)=C\CC[C@@]1(C)O[C@@H]21,-33.6% (active),5.94% (active),73.7%,-33.4% (active),-35.3% (active),42.4%,86.5%,20.2%,19.9%
Cc1ccc2nc(-c3c(N)n[nH]c3CCCO)[nH]c(=O)c2c1,121%,102%,137%,99.5%,167%,104%,114%,96.4%,102%
COc1cc(/C=C/C(=O)c2ccccc2O)ccc1OCCCOc1cc2c(cc1OC)C(=O)N1CCC[C@H]1C=N2,2.53% (active),76.3%,-73.1% (active),-20.6% (active),-44.6% (active),0.95% (active),-11% (active),-1.54% (active),-7.64% (active)
CCCCCCCCCCC/C=C\C[C@H](O)C/C=C1/C(=O)C=C[C@@H]1C/C=C\CCCC(=O)OC,13.3%,2.5% (active),-2.61% (active),-18.2% (active),-72.8% (active),7.18% (active),-16% (active),-46.2% (active),-31.9% (active)
COc1cc(C(=O)CCCl)ccc1O,107%,97.4%,88.7%,94.3%,98.2%,96.1%,100%,94.7%,111%
C=C1C(=O)O[C@H]2[C@H]1CC/C(Cn1cc(-c3ccc(N)cc3)nn1)=C\CC[C@@]1(C)O[C@@H]21,4.28% (active),6.36% (active),-23.1% (active),4.85% (active),-67.1% (active),16.6%,67.6%,-18.7% (active),-18.2% (active)

# — PubChem BioAssay (NCI)
